Compound activity (PubChem BioAssay)
Rows were chosen to be rich in hits. Some 6.9% of all compounds tested hit in one or more screens of this group.
Vif-APOBEC3G blk – inhibitors of Vif-APOBEC3G interaction; Q9HC16; HeLa A3G-eYFP + Vif (tagged APOBEC3G with the HIV-1 protein that degrades it), YFP fluorescence, overnight; Potency, µM (highest dose often 46.1 µM), most hits filed as inhibitors; 410,000 compounds, 0.076% hits; AID 602310; also: nearly all actives have a fitted effect of over 60% in size
Target sequence (Q9HC16 whole entry, looked up): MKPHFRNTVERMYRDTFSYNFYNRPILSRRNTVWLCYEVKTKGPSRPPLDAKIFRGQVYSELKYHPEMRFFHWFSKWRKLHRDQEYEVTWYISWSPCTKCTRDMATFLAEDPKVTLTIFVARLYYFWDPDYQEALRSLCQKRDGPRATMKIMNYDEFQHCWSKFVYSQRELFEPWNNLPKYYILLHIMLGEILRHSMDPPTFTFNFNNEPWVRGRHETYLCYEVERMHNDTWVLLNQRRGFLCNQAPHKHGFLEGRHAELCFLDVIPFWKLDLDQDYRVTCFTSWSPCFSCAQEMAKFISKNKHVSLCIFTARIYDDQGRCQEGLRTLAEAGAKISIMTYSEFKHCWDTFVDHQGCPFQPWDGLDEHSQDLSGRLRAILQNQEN
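HeLa cells stably expressing Vif and C-terminally eYFP-tagged A3G, seeded overnight at 37 deg C, then exposed to compound by pintool overnight at 37 deg C. Rise in yellow fluorescence (Ex 488/Em 500-530, Acumen) marks blocked Vif-driven A3G degradation.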
Vif-A3F inh – inhibitors of Vif-A3F interaction | HeLa A3F-eYFP + Vif (tagged APOBEC3F with the HIV-1 protein that degrades it), YFP fluorescence increase | Potency, µM (top dose mostly 46.1 µM) | 390,000 compounds, 0.2% hits | AID 602313; also: nearly all actives have a fitted effect of over 65% in size
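HeLa cells stably expressing Vif plus C-terminally eYFP-tagged A3F were seeded, incubated overnight at 37 deg C, dosed with compound, incubated overnight again at 37 deg C. Yellow fluorescence (Ex 488/Em 500-530) reported blocked Vif-mediated A3F-eYFP degradation.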
IL1B secr inh – blocks inflammasome-driven IL-1 beta release; activity change, % at 57.5 µM; AID 743279; THP-1 LPS/ATP IL-1B secretion, AlphaLISA, 16 h; active compounds read low; 360,000 compounds, 4.7% hits; in the data active = activity change below about -50%; inconclusive = mostly about -30% to -49%
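Secreted IL-1B measured by AlphaLISA bead assay after 16 h compound exposure of THP-1 cells; compounds (final up to 57.5 uM) added 1 h before LPS (250 ng/mL) and ATP (1.25 mM) stimulation; lower signal means less secretion.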
SW480 rereplic – inducers of DNA re-replication in SW480 colon cancer cells; SW480 DNA re-replication, Hoechst DNA content imaging, 48 h; Potency, µM (doses to about 46.1 µM), usual class: activators; 340,000 compounds, 1.8% hits; AID 624297; also: nearly all actives have a fitted effect of over 55% in size
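DNA re-replication was detected as more nuclei of elevated Hoechst intensity after 48 hr exposure to compound (23 nL pinned per well of 250 cells).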
MCF10A rerep – induces DNA re-replication in MCF 10a normal breast cells | MCF 10A DNA re-replication, Hoechst nuclear intensity, 48 h | 350,000 compounds, 2.9% hits | Potency, µM (titrated, usually from 46.1 µM), most hits filed as activators; also: nearly all actives have a fitted effect of over 50% in size
Giardia kill – Giardia lamblia killing; Giardia lamblia trophozoite viability; activity change, % at 7.66 µM, hits read low; 340,000 compounds, 0.15% hits; AID 540267; in the data active = activity change below about -80%; inconclusive = between about -30% and that limit;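 also: parasites exposed to compound for two days anaerobically before the ATP read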
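Giardia trophozoites, 100 cells per well, were exposed to compounds for 48 hrs at 37 deg C under anaerobic conditions; viability was then read as ATP content by bioluminescence after 15-30 min at room temperature.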
Of the large screens only hits and unclear results are named; the others gave an inactive call. Unless noted, calls follow the shape of the dose curve; as a rule, active = well fitted curve in the direction sought with a large enough effect; inconclusive = small, poorly fitted or top-dose-only effect, or another doubt; inactive = no such curve, though single readings can be large; an effect the other way counts as inactive or inconclusive.

CCOc1ccc2nc(N/C(N)=N/C(=S)Nc3ccc(C)c(C)c3)nc(C)c2c1	Vif-A3F inh inconclusive
O=c1c2ccccc2[nH]c2ccc(F)cc12	SW480 rereplic 16µM, MCF10A rerep 9.2µM
Cc1ccc(NS(=O)(=O)c2ccc(-c3cnc(C4CC4)o3)cc2)c(C)c1	SW480 rereplic 9.2µM, MCF10A rerep 0.731µM
CC(=O)c1cccc(Nc2ncnc3c2cnn3-c2cccc(Cl)c2)c1	none (no result: IL1B secr inh, SW480 rereplic, MCF10A rerep, Giardia kill)
O=C(Nc1ccccc1)c1cccc(N2C(=O)C3C4C=CC(C5CC45)C3C2=O)c1 (centres undefined)	IL1B secr inh -55
Brc1ccc(-c2csc(/N=C/N3CCCC3)n2)cc1	IL1B secr inh -90, SW480 rereplic inconclusive, MCF10A rerep inconclusive
CCOc1ccc(-c2[nH]ncc2Oc2cccc(OC)c2)c(O)c1	MCF10A rerep inconclusive
Cc1ccc(Nc2cc(C)nc(-c3ccccc3)n2)cc1	IL1B secr inh -98.3
Cc1cc(N2CCCCC2)n2ncc(-c3ccccc3)c2n1	MCF10A rerep inconclusive
COc1cc2c(cc1OC)C(C)N(C(=O)c1cc(C)on1)CC2 (centres undefined)	Vif-APOBEC3G blk inconclusive, SW480 rereplic 0.73µM, MCF10A rerep 1.3µM
C/C(=N\NC(=O)c1c(Cl)c(C)nn1C)c1ccc(NC(=O)COc2ccc(Cl)cc2C)cc1	MCF10A rerep 21µM
c1ccc(Nc2nc(N3CCCC3)nc(N3CCCC3)n2)cc1	SW480 rereplic inconclusive
CC(C)(C)/C(O)=C(/C#N)c1nc2ccccc2[nH]1	MCF10A rerep inconclusive
CC[C@]12c3[nH]c4ccc(Cl)cc4c3CCN1C(=O)[C@@H](CC(=O)NCc1ccco1)C[C@@H]2C(=O)N1CCN(C(=O)c2ccco2)CC1	none
COc1ccc2cc3cc(C(=O)N4CCN(Cc5ccc6c(c5)OCO6)CC4)oc3nc2c1	IL1B secr inh -65, MCF10A rerep inconclusive
CCS(=O)(=O)Nc1cccc(-c2ccc3nnc(-c4cccnc4)n3n2)c1	IL1B secr inh -53.7
COc1ccc(OC)c(NS(=O)(=O)c2ccc(SC)cc2)c1	Vif-APOBEC3G blk inconclusive, SW480 rereplic 13µM, MCF10A rerep 13µM
CCOC(=O)C1(CCOc2ccccc2)CCN(Cc2cccc3c2OCO3)CC1	IL1B secr inh -84, SW480 rereplic inconclusive, MCF10A rerep inconclusive
COc1ccc(Cl)cc1NC(=O)CSc1nc(=O)n(Cc2ccco2)c2c1CCC2	none (no result: IL1B secr inh, SW480 rereplic, MCF10A rerep, Giardia kill)
O=C(CSc1nnc(CNC(=O)c2ccccc2F)n1-c1ccccc1)Nc1ccccc1F	none (no result: IL1B secr inh, SW480 rereplic, MCF10A rerep, Giardia kill)
COc1ccc(C(=O)CCN2CCN(c3ccccc3F)CC2)cc1	SW480 rereplic inconclusive, MCF10A rerep 5.8µM
Cn1cnc([N+](=O)[O-])c1Oc1ccccc1	IL1B secr inh inconclusive, MCF10A rerep inconclusive
Cc1ccc(NNC(=O)c2snnc2C)cc1Cl	SW480 rereplic 2.3µM
Nc1c(N=Nc2ccc([N+](=O)[O-])cc2)c(S(=O)(=O)O)cc2cc(S(=O)(=O)O)c(/C=C/c3ccccc3)c(O)c12	none (no result: Vif-A3F inh, IL1B secr inh, SW480 rereplic, MCF10A rerep, Giardia kill)
COC(=O)C1Cc2ccccc2CN1C(=O)CCl (centres undefined)	IL1B secr inh -97.2, SW480 rereplic inconclusive, MCF10A rerep inconclusive
CCCOc1ccc(NC(=O)CC2C(=O)N(c3cccc(OC)c3)C(=O)N2Cc2cccs2)cc1 (centres undefined)	none (no result: IL1B secr inh, SW480 rereplic, MCF10A rerep, Giardia kill)
Cc1cccc(NC(=O)c2cc(=O)c3ccccc3o2)n1	SW480 rereplic 2.9µM
CCCCCCCCCC[n+]1ccc(/C=C/c2c[nH]c3ccccc23)c2ccccc21	none (no result: Vif-A3F inh, IL1B secr inh, SW480 rereplic, MCF10A rerep, Giardia kill)
Cc1cc(N2CCC(C)CC2)nc(NCc2ccccc2)n1	IL1B secr inh -90.1, SW480 rereplic 0.517µM
C/C(=N/N=C(\C)c1ccccc1O)c1ccccc1O	Vif-A3F inh 18µM
